In PubChem BioAssay (EPA / NIEHS):
The source made the active and inactive calls. How the source made its calls: active means hit-call score of the fitted dose curve at least 0.9, where 1 is the maximum; inactive means score below 0.9.

How the values were obtained:
[1] = APR_HepG2_CellCycleArrest_24hr: Apredica 24-hour HepG2 Assay for Cell Cycle Arrest (AID 2282905); details: imaging, actives raise or lower the signal;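 further: cell cycle arrest scored as ratio of 2N to 4N nuclear DNA content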
Summary of the method: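 HepG2 cells were exposed to compounds at 0.39–200 uM (ten concentrations, duplicate) in 0.5% v/v DMSO for 24 hr. After formaldehyde fixation and Triton permeabilization, Hoechst 33342-stained nuclei were imaged at 20x; DNA content was quantified, with bidirectional fitting against DMSO.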

[2] = APR_HepG2_NuclearSize_24hr: Apredica 24-hour HepG2 Assay for Nuclear Size (AID 2282907); details: high-content imaging, actives raise or lower the signal
Summary of the method: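 HepG2 human liver cells were exposed for 24 hr to compounds at 0.39–200 uM (ten concentrations, duplicate) in 0.5% v/v DMSO. They were then formaldehyde-fixed, Triton-permeabilized and Hoechst 33342-stained, and nuclear diameter was imaged at 20x. Bidirectional fits were made against DMSO.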

[3] = APR_HepG2_CellLoss_24hr: Apredica 24-hour HepG2 Assay for Cell Loss (AID 2282908); details: high-content imaging;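 on AC50: fit in both directions so a hit may be cell loss or gain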
Summary of the method: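 Compounds were tested at 0.39–200 uM in duplicate with 0.5% v/v DMSO final. Cells were then fixed in 3.7% formaldehyde, Hoechst 33342 nuclei were imaged at 20x by HCS, and cell number was fitted bidirectionally against DMSO.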

[4] = APR_HepG2_MicrotubuleCSK_24hr: Apredica 24-hour HepG2 Assay for Microtubule CSK Stabilty (AID 2282909); details: HepG2 microtubule cytoskeleton imaging, actives raise or lower the signal
Summary of the method: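 HepG2 cells exposed 24 h to compounds at 0.39–200 uM (duplicate, 0.5% v/v DMSO final), then fixed, permeabilized and immunostained for alpha-tubulin with Hoechst 33342. Cytoskeleton imaged at 20x; bidirectional fit versus DMSO baseline.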

[5] = APR_HepG2_MitoticArrest_24hr: Apredica 24-hour HepG2 Assay for Mitotic Arrest (AID 2282910); details: high-content imaging, actives raise or lower the signal
Summary of the method: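 HepG2 human liver cells were exposed to compounds at 0.39–200 uM (10 concentrations, duplicate) in 0.5% v/v DMSO for 24 hr, then fixed and immunostained for phospho-histone H3 with Hoechst 33342. Mitotic arrest came from HCS fluorescent imaging, fitted bidirectionally against DMSO.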

[6] = APR_HepG2_MitoMembPot_24hr: Apredica 24-hour HepG2 Assay for Mitochondrial Membrane Potential (AID 2282911); details: imaging, actives raise or lower the signal
Summary of the method: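 HepG2, 24 hr dosing, 10 concentrations 0.39–200 uM, 0.5% DMSO final. Live-cell MitoTracker Red CMXRos 250 nM 30 min, then 3.7% formaldehyde fix. HCS fluorescence imaging, 20x; bidirectional fit vs DMSO baseline.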

[7] = APR_HepG2_MitoMass_24hr: Apredica 24-hour HepG2 Assay for Mitochondrial Mass (AID 2282912); details: high-content imaging, actives raise or lower the signal
Summary of the method: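 Human HepG2 liver cells were exposed for 24 hr to compounds at 0.39–200 uM (duplicates, 0.5% v/v DMSO final). They were stained live with 250 nM MitoTracker Red CMXRos for 30 min, fixed in 3.7% formaldehyde, and imaged by HCS fluorescence; signals were fitted bidirectionally against DMSO.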

[8] = APR_HepG2_CellCycleArrest_72hr: Apredica 72-hour HepG2 Assay for Cell Cycle Arrest (AID 2282914); details: high-content imaging, actives raise or lower the signal
Summary of the method: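 HepG2, 72 hr exposure, 10-point 0.39–200 uM, duplicate, 0.5% DMSO final. Fix 3.7% formaldehyde 30 min RT, Triton X-100 0.5%, Hoechst 33342 2 ug/mL. ArrayScan 20x, six fields/well; DNA content per nucleus; bidirectional fit vs DMSO.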

[9] = APR_HepG2_CellLoss_72hr: Apredica 72-hour HepG2 Assay for Cell Loss (AID 2282915); details: high-content imaging
Summary of the method: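 HepG2 cells were exposed for 72 hr to compounds at 0.39–200 uM (ten concentrations, duplicate) in 0.5% v/v final DMSO. Nuclei were stained with Hoechst 33342 after 3.7% formaldehyde fixation, imaged at 20x, and counted; fits bidirectional versus DMSO.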

[10] = APR_HepG2_P-H2AX_72hr: Apredica 72-hour HepG2 Assay for H2AX Phosphorylation (AID 2282916); details: imaging, actives raise or lower the signal;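 further: phospho-histone H2A.x immunostain intensity per cell marking DNA damage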
Summary of the method: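 HepG2 human liver cells were exposed for 72 hr to compounds at 0.39–200 uM (10 concentrations, duplicate per plate) in 0.5% v/v DMSO. Fixed, permeabilized cells were immunolabeled for phospho-histone H2A.x with Hoechst 33342 and imaged by HCS fluorescence; bidirectional fit versus DMSO.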

[11] = APR_HepG2_MitoMembPot_72hr: Apredica 72-hour HepG2 Assay for Mitochondrial Membrane Potential (AID 2282917); details: imaging, actives raise or lower the signal
Summary of the method: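 HepG2 cells exposed 72 h to compounds at 0.39–200 uM (0.5% v/v DMSO, duplicates); MitoTracker Red CMXRos 250 nM loaded 30 min before 3.7% formaldehyde fixation, imaged by HCS fluorescence. Bidirectional fit versus DMSO.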

[12] = APR_HepG2_MitoticArrest_72hr: Apredica 72-hour HepG2 Assay for Mitotic Arrest (AID 2282918); details: high-content imaging, actives raise or lower the signal
Summary of the method: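 HepG2, 72 hr exposure, 0.39–200 uM in duplicate, 0.5% v/v DMSO final. Formaldehyde-fixed, Triton-permeabilized, anti-phospho-histone H3/FITC plus Hoechst. ArrayScan imaging at 20x; curves fit bidirectionally against DMSO baseline.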

[13] = APR_HepG2_MicrotubuleCSK_72hr: Apredica 72-hour HepG2 Assay for Microtubule CSK Stabilty (AID 2282919); details: HepG2 microtubule cytoskeleton, high-content imaging, actives raise or lower the signal
Summary of the method: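 HepG2 human liver cells were dosed for 72 h at ten concentrations from 0.39 to 200 uM in duplicate (0.5% v/v DMSO final). Fixed, permeabilized cells were immunostained for alpha-tubulin (Cy5) with a Hoechst counterstain and imaged at 20x.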

[14] = APR_HepG2_StressKinase_72hr: Apredica 72-hour HepG2 Assay for Stress Kinase (AID 2282921); details: HepG2 stress kinase (phospho-c-Jun) imaging, actives raise or lower the signal
Summary of the method: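 Cells were exposed for 72 h to ten concentrations (0.39–200 uM, duplicate) at 0.5% v/v DMSO final, then fixed with 3.7% formaldehyde, permeabilized and immunostained for phospho-c-Jun (Cy3 secondary) with Hoechst nuclear counterstain.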

[15] = APR_HepG2_StressKinase_24hr: Apredica 24-hour HepG2 Assay for Stress Kinase (AID 2282922); details: HepG2 stress kinase (phospho-c-Jun) imaging, actives raise or lower the signal
Summary of the method: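 HepG2 cells exposed 24 hr to compound at 0.39–200 uM (10 concentrations, duplicate), 0.5% v/v DMSO final. Fixed in 3.7% formaldehyde, permeabilized with Triton X-100, immunolabeled for phospho-c-Jun with Hoechst 33342; HCS fluorescence imaging, bidirectional fit versus DMSO.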

[16] = APR_HepG2_p53Act_72hr: Apredica 72-hour HepG2 Assay for p53 Activation (AID 2282923); details: high-content imaging, actives raise or lower the signal;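 further: average cellular p53 protein immunofluorescence intensity in HepG2 cells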
Summary of the method: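 Cells were dosed for 72 hr with compounds at 0.39–200 uM in duplicate (final DMSO 0.5% v/v), then fixed in 3.7% formaldehyde, permeabilized with Triton X-100 and immunostained for p53 (Cy5) with Hoechst 33342 nuclear counterstain.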

[17] = APR_HepG2_MitoMass_72hr: Apredica 72-hour HepG2 Assay for Mitochondrial Mass (AID 2282924); details: high-content imaging, actives raise or lower the signal;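 further: MitoTracker Red CMXRos stain intensity per cell imaged as mitochondrial mass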
Summary of the method: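 HepG2 cells were exposed for 72 hr to compounds at 0.39–200 uM (ten concentrations, duplicate, 0.5% v/v DMSO final). Live cells were stained with 250 nM MitoTracker Red CMXRos for 30 min, then fixed in 3.7% formaldehyde and imaged by HCS fluorescence.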

[18] = APR_HepG2_NuclearSize_72hr: Apredica 72-hour HepG2 Assay for Nuclear Size (AID 2282925); details: high-content imaging, actives raise or lower the signal
Summary of the method: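 HepG2 cells were exposed to compounds at ten concentrations from 0.39 to 200 uM (duplicate, 0.5% DMSO final) for 72 hr. After fixation in 3.7% formaldehyde, nuclei were stained with Hoechst 33342 (2 ug/mL) and imaged at 20x.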

[19] = APR_HepG2_P-H2AX_24hr: Apredica 24-hour HepG2 Assay for H2AX Phosphorylation (AID 2282920); details: high-content imaging, actives raise or lower the signal
Summary of the method: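 HCS fluorescence imaging of phospho-H2A.x immunostain (with Hoechst 33342 nuclear counterstain) in HepG2 after 24 hr compound exposure; 10 concentrations, 0.39–200 uM, duplicate wells, 0.5% v/v DMSO. Gain or loss of signal fitted relative to DMSO baseline.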

Measured: AC50

CCN(CC)CCO
not listed: [19]
inactive: all other assays above

Nc1ccc(N=Nc2ccccc2)cc1
active: [1] 75.5 µM | [8] 23.6 µM | [9] 99.4 µM | [10] 63.4 µM | [16] 71.1 µM
not listed: [11] | [12] | [13] | [17]
inactive: all other assays above

COc1cc(C=O)cc2c1[C@H](COC(N)=O)[C@]1(OC(C)=O)ON2C[C@H]2[C@@H]1N2C(C)=O
active: [6] 0.474 µM
not listed: [19]
inactive: all other assays above

[Cl-].[Cl-].[Hg+2]
active: [2] 31.9 µM | [3] 31.3 µM | [4] 28.9 µM | [5] 23.7 µM | [6] 74.4 µM | [7] 28 µM | [9] 20.3 µM | [12] 17.6 µM | [13] 13.2 µM | [15] 19.8 µM
inactive: [1] | [8] | [10] | [11] | [14] | [16] | [17] | [18]
